Screening data from PubChem BioAssay.
SMN2 splice up = increases expression of the SMN2 splice variant; HEK293 SMN2-luciferase splicing reporter, luminescence, 30-36 h; Potency, µM (series often up to 46.1 µM), actives largely listed as activators; hit rate 2.8% among 210,000; AID 1458; note: nearly all actives have a fitted effect of over 55% in size
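HEK293 cells carry an SMN2 […]–luciferase reporter in which exon 7 inclusion puts luciferase in frame. Cells were plated 10-12 h before compound addition, then incubated 30-36 h at 37C. ONE-Glo luminescence was read; sodium butyrate at 4.5 mM final served as control.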
NPC1 promoter act = activates the NPC1 promoter; Huh7 NPC1 promoter luciferase reporter, 24 h; Potency, µM (top dose mostly 9.22 µM), usual class: activators; hit rate 2.4% among 320,000; note: nearly all actives have a fitted effect of over 60% in size
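Huh7 cells stably carrying NPC1 promoter–luciferase, plated in Opti-MEM with 10% FBS for 2 h, were exposed to compound in DMSO for 24 h at 37 °C; luciferase reagent was added for 10 min and luminescence read.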
Rab9 promoter act = activates the Rab9 promoter | hit rate 2.8% among 320,000 | Huh7 Rab9 promoter-luciferase reporter, luminescence, 24 h | Potency, µM (top dose mostly 9.22 µM), hits mostly activators | AID 485297; note: nearly all actives have a fitted effect of over 60% in size
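Luminescence read-out: Huh7 cells stably expressing Rab9-luciferase, treated 24 h with compound at 37 °C, then lysed with luciferase reagent for 10 min at ambient before reading.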
FLuc modulator = firefly luciferase modulation, counter-screen for miR-21 project. P08659. purified FLuc, Km substrates, luminescence inhibition. Potency, µM (doses to about 57.5 µM), actives largely listed as inhibitors. hit rate 6.9% among 360,000. AID 588342; note: nearly all actives have a fitted effect of over 55% in size
Target sequence (P08659 whole entry, looked up): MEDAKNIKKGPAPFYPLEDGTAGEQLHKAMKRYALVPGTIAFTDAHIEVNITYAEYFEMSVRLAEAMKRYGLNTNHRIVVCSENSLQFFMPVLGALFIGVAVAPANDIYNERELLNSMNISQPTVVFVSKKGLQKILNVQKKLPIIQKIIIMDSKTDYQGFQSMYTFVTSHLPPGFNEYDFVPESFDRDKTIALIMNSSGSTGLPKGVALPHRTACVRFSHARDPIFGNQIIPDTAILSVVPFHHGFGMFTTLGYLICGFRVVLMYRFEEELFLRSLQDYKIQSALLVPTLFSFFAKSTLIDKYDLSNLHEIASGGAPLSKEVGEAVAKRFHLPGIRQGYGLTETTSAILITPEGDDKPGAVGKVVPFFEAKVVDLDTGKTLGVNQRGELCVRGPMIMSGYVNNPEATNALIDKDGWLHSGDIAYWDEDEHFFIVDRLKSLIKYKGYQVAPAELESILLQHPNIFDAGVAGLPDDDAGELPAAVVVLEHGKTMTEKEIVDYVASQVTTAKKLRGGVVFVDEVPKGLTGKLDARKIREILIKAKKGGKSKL
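Biochemical qHTS of compounds, final roughly 60 µM downward over six points, against 10 nM purified firefly luciferase using Km concentrations of substrates (10 uM D-luciferin, 10 uM ATP) in Tris acetate pH 7.5 buffer; luminescence output.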
ELG1 genotox = inducers of genotoxicity in HEK293T ELG1-luciferase cells; Potency, µM (top dose mostly 46 µM), most hits filed as activators; AID 504466; hit rate 1.3% among 330,000; HEK293T ELG1-luciferase reporter, luminescence, 16 h; note: nearly all actives have a fitted effect of over 60% in size
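Genotoxic stress is detected as increased luminescence from luciferase-tagged ELG1 in HEK293T cells, measured with ONE-Glo after a 16 hr treatment at 37 °C.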
Of the large screens only hits and unclear results are named; the others gave an inactive call. Hits are enriched below; roughly 7.4% of the tested compounds scored in any of these assays. Calls come from the whole dose curve; as a rule, active = well fitted curve in the direction sought with a large enough effect; inconclusive = small, poorly fitted or top-dose-only effect, or another doubt; inactive = no such curve, though single readings can be large; an effect the other way counts as inactive or inconclusive.

CC1(C)CC(=O)C(N=Nc2ccc(OC(F)F)cc2)=C(O)C1	FLuc modulator 17µM, ELG1 genotox inconclusive
O=C(COc1ccc(S(=O)(=O)N2CCOCC2)cc1)NCCN1CCOCC1	none (no result: SMN2 splice up)
CCCOc1ccc(/C=N/Nc2cc(N3CCOCC3)ncn2)c(O)c1	none (no result: SMN2 splice up)
Cc1nc(NC(=O)c2ccccc2)nc2cc3c(cc12)OCO3	SMN2 splice up inconclusive, NPC1 promoter act inconclusive, Rab9 promoter act inconclusive, FLuc modulator 16.9µM, ELG1 genotox inconclusive
CC(C)N(CCNC(=O)c1ccc(OCC2CCCO2)cc1)C(C)C (configuration not stated)	none (no result: SMN2 splice up)
COc1cccc(NC(=O)c2ccco2)c1	SMN2 splice up 10µM, NPC1 promoter act inconclusive, Rab9 promoter act inconclusive, FLuc modulator inconclusive, ELG1 genotox 15µM
Nc1ccc2nc(-c3ccc(-c4nc5ccc(N)cc5[nH]4)cc3)[nH]c2c1	none (no result: SMN2 splice up)
Cc1ccc(C(=O)N2CCc3cc(CNC(=O)CSc4ccccc4)ccc32)cc1	FLuc modulator 23.9µM (no result: SMN2 splice up, NPC1 promoter act, Rab9 promoter act, ELG1 genotox)
COC(=O)c1ccc2nc(NC(=O)C(C)(C)C)sc2c1	NPC1 promoter act inconclusive, Rab9 promoter act 0.28µM, FLuc modulator 0.43µM, ELG1 genotox inconclusive
O=C(Nc1ccc(NC(=O)c2cccs2)cc1)c1ccc2c(c1)OCO2	ELG1 genotox inconclusive (no result: SMN2 splice up)
O=C(NCCNC(=O)c1ccccn1)c1ccc(-c2ccccc2)cc1	FLuc modulator inconclusive (no result: SMN2 splice up)
CCC(=O)Nc1cccc(-n2nnnc2SCC(=O)c2ccc(C)c(C)c2)c1	FLuc modulator 15µM
Cc1cccc(-c2noc(CNC(=O)c3ccoc3C)n2)c1	none (no result: SMN2 splice up)
CCOC(=O)c1ccc(N/C=C/C(=O)c2ccco2)cc1	SMN2 splice up 14µM, NPC1 promoter act 1.6µM, Rab9 promoter act 1.3µM, FLuc modulator 1.3µM, ELG1 genotox 0.73µM
CCOCCOC(=O)COc1ccc2c(-c3ccccc3)cc(=O)oc2c1	FLuc modulator inconclusive
CC(C)Oc1ccc(C(=O)NC(=S)Nc2ccc(Cl)c(C(=O)O)c2)cc1	NPC1 promoter act inconclusive, Rab9 promoter act inconclusive, FLuc modulator 17µM, ELG1 genotox inconclusive (no result: SMN2 splice up)
O=C(CSc1ccccn1)Nc1ccc(Cl)c([N+](=O)[O-])c1	FLuc modulator inconclusive
O=C(Nc1cccc(Cl)c1)c1cc(-c2ccccc2)on1	FLuc modulator 1.5µM (no result: SMN2 splice up, NPC1 promoter act, Rab9 promoter act, ELG1 genotox)
Cc1ccc(/C=N/Nc2nc(Cl)c(Cl)cc2Cl)s1	SMN2 splice up inconclusive, NPC1 promoter act inconclusive, Rab9 promoter act inconclusive, FLuc modulator 6.01µM, ELG1 genotox inconclusive
O=c1[nH]c(CSc2nnc3ccccn23)nc2cc(C(F)(F)F)ccc12	none
Cc1ccc(-c2nn(-c3ccccc3)cc2C(=O)N2CCN(c3ccccn3)CC2)cc1	FLuc modulator 15µM
CN(C)c1ncccc1-c1nc2ccccc2s1	none
Cc1c(CNC(C)CCc2ccccc2)c(C(=O)O)c(C)n1Cc1ccc(F)cc1Cl (configuration not stated)	SMN2 splice up inconclusive (no result: NPC1 promoter act, Rab9 promoter act, ELG1 genotox)
CC1(C(=O)OCC(=O)Nc2ccc3ccccc3c2)CC1(Cl)Cl (configuration not stated)	FLuc modulator 19µM
Cc1cc(C)c2nc(NC(=O)c3ccco3)sc2c1	NPC1 promoter act 2.8µM, Rab9 promoter act 0.56µM, FLuc modulator 0.54µM, ELG1 genotox 0.65µM (no result: SMN2 splice up)
COc1ccc(/C=C\c2onc(C)c2S(=O)(=O)N2CCC(C(=O)Nc3cccc(Cl)c3)CC2)cc1	none (no result: NPC1 promoter act, Rab9 promoter act, ELG1 genotox)
Cc1nc2c(-c3ccccc3)c[nH]n2c(=O)c1Cc1ccccc1	Rab9 promoter act inconclusive, FLuc modulator 27µM
CCN1CCN(C(=O)Nc2ccc(Cc3ccc(NC(=O)N4CCN(CC)CC4)cc3)cc2)CC1	FLuc modulator 13.5µM
O=S(=O)(c1ccc(NCc2ccccc2)cc1)N1CCOCC1	none (no result: SMN2 splice up)
Brc1ccc(-c2nc3ccccc3s2)s1	SMN2 splice up 14.1µM, NPC1 promoter act inconclusive, Rab9 promoter act 1.58µM, FLuc modulator 1.07µM, ELG1 genotox inconclusive
Fc1ccc(-c2nc3ccccc3[nH]2)cc1	SMN2 splice up 10µM, NPC1 promoter act 2.51µM, Rab9 promoter act 2.51µM, FLuc modulator 12µM, ELG1 genotox inconclusive
CCOc1ccc(-c2cc(C(=O)NCCCn3ccnc3)c3cc(Br)ccc3n2)cc1	FLuc modulator 5.4µM (no result: SMN2 splice up)
COc1cc(OC)cc(-c2n[nH]c(=S)n2-c2ccc3c(c2)OCO3)c1	none
COc1ccc(C(=O)/C=C2/c3ccccc3CC(C)(C)N2C)cc1	FLuc modulator 5.36µM
O=C(COC(=O)c1cc(S(=O)(=O)N2CCOCC2)ccc1F)Nc1ccc(Cl)cn1	none (no result: SMN2 splice up)
